# KDM4E inh: JMJD2E (human) inhibition | B2RXH2 | JMJD2E catalytic domain, FDH-coupled NADH fluorescence (FDH is formaldehyde dehydrogenase) | Potency, µM (series often up to 57.1 µM), for inactives: at the highest dose activity change, negative = inhibition, hits mostly inhibitors | 1.6% of 230,000 active; active = well fitted inhibition curve with a large enough effect, not every such curve was filed as active; inconclusive = small, poorly fitted or top-dose-only effect, or another doubt; inactive = no such curve, though single readings can be large or run the other way;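 also: 0% = wells with enzyme and -100% = buffer wells without enzyme; nearly all actives have a fitted effect of over 50% in size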
# Target sequence (B2RXH2 1-337 limits assumed): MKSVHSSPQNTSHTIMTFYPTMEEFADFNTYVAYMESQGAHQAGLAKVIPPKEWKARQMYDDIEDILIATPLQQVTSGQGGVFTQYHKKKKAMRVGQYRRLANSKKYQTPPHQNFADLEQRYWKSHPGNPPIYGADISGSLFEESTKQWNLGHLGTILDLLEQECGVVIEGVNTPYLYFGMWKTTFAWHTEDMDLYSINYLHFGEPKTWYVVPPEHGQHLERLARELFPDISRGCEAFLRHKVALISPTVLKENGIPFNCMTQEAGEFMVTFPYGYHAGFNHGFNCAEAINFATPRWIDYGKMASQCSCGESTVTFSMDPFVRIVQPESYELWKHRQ
# HttQ103 aggreg: mutant huntingtin aggregation inhibition; 1.1% of 220,000 active; Potency, µM (series often up to 46.1 µM), inactives show at the top dose activity change, negative = inhibition, actives largely listed as inhibitors; PC12 HttQ103-GFP aggregates, Acumen cytometry, 40 h; also: % is scaled to controls: 0 for no effect and ±100 for the full control effect; nearly all actives have a fitted effect of over 60% in size
#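 Using laser scanning cytometry, GFP-positive aggregates were counted after lysis of PC12 cells induced with 100 nM tebufenozide to express HTT exon 1 Q103–GFP. Compounds were tested in titration.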
# L3MBTL1 block: blocks human L3MBTL1; Potency, µM (top dose mostly 57.1 µM), for inactives: at the top dose activity, negative = inhibition, actives largely listed as inhibitors; 0.66% of 230,000 active; AlphaScreen L3MBTL1–H3K9me1 peptide binding; Q9Y468; also: % is scaled to controls: 0 for no effect and ±100 for the full control effect; nearly all actives have a fitted effect of over 60% in size
#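 L3MBTL1 50 nM + b-AHA-H3(1-15)K9me1 75 nM, 30 min RT; compound added, 30 min RT; streptavidin donor/Ni-chelate acceptor beads 10 ug/mL each final, 30 min RT dark; AlphaScreen read.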
# HTT ATP protect: Huntington cell model cytoprotection by ATP luminescence; PC12 HTT-Q103 induced, cytoprotection, ATP luminescence, 40 h; Potency, µM (doses to about 56.4 µM), for the others: cytoprotection (ATP increase), actives largely listed as activators; 0.14% of 230,000 active; AID 1471; also: % of control where 0% means no effect; nearly all actives have a fitted effect of over 45% in size
#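 Cells were plated at 1500 per well in phenol red-free DMEM with 5% equine and 5% calf serum. Tebufenozide (100 nM final) and compounds were added, then ATPlite reagent, and luminescence was read.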
# Starred values were filed as active, the others as inactive; ? = inconclusive; nt = no result shown; [ ] = remark or other dose. Sampled rows, rich in hits. Any-hit rate of the full collection: about 1.8%. Unless noted, calls follow the shape of the dose curve; as a rule, active = well fitted curve in the direction sought with a large enough effect; inconclusive = small, poorly fitted or top-dose-only effect, or another doubt; inactive = no such curve, though single readings can be large; an effect the other way counts as inactive or inconclusive. Potency is read from the fitted curve at half-maximal effect.
SMILES,KDM4E inh,HttQ103 aggreg,L3MBTL1 block,HTT ATP protect
O=C(Nc1nnc(C(F)(F)F)s1)c1ccc(Br)s1,-10.4%,5.62µM*,4.5%,nt
Cc1ccc(O)c(C(=O)CC(=O)c2cccc(F)c2)c1,?,17.8µM*,nt,-6.3%[10 µM]
Cc1nc(SCc2cccc(F)c2)[nH]c(=O)c1C#N,28.2µM*,-20.8%,7.6%,-22.9%[0.074 µM]
CC(C)CCn1cnc2c1c(=O)n(C)c(=O)n2C,-3.7%,-22.7%,3.7%,-9.7%[0.074 µM]
Cc1ccccc1NC(=S)N/N=C/C(C)c1ccccc1 (stereo not drawn),-8.4%,-1.5%,17.6%,4.47µM*
COC(=O)N/N=C/c1cc(C)n(-c2ccccc2)c1C,?,-6.6%,-1.1%,-34.4%[10 µM]
Cc1ccc(-n2c(C)cc(C(=O)CSc3nncs3)c2C)cc1,?,10µM*,-10.5%,-114.4%
C=CC1=C[C@@H](O)C2OC2C12OCCCO2 (stereo partly drawn),nt,nt,nt,-2.7%[10 µM]
O=C(c1nnsc1S(=O)c1ccc(Cl)cc1)N1CCOCC1 (stereo not drawn),10.8%,11.2µM*,-20.6%,-152.8%
O=[N+]([O-])c1cc(Cc2ccccc2)cc(C=Nc2ccc(N3CCOCC3)cc2)c1O,15.8µM*,11.0%,-12.9%,nt
O=C1c2ccccc2C(=O)c2c1ccc(C(=O)N1CCCCC1)c2NCCO,3.5%,1.1%,-5.2%,13.7%
COc1ccc2oc(-c3ccc(O)cc3)cc(=O)c2c1,?,nt,nt,-19.2%[1.9 µM]
CCc1ccc(NC(=O)N(Cc2ccco2)C(C)c2cccs2)cc1 (stereo not drawn),14.9%,-24.1%,-1.3%,-11.9%
CCCCCC(=O)/C=C/[C@@H]1[C@@H](C/C=C\CCCC(=O)O)[C@@H](O)C[C@H]1O,12.9%,nt,nt,-14.7%
c1ccc2c(c1)oc1c(NCc3ccc4c(c3)OCO4)ncnc12,-9.4%,11.2µM*,4.2%,4.1%[10 µM]
CCOC(=O)N=Nc1c(O)n(CC(=O)OC)c2ccccc12,-12.6%,1.8%,nt,?
C=CCN1CC(C(=O)N(CCCN(C)C)C(=O)NCC)CC2c3cccc4[nH]cc(c34)CC21 (stereo not drawn),nt,2.0%,nt,-26.3%
O=C(N/N=C/c1cc(Br)ccc1O)c1ccccc1Cl,?,3.98µM*,-0.8%,nt
CO[C@@]1(NC(=O)Cc2cccs2)C(=O)N2C(C(=O)O)=C(COC(N)=O)CSC21 (stereo partly drawn),-18.0%,nt,nt,-45.5%
CCOC(=O)Cn1cnc2c(cnn2-c2ccc(Cl)cc2)c1=O,-1.2%,15.8µM*,-5.2%,-68.0%
O=C(COc1nsnc1N1CCOCC1)N/N=C/c1ccccc1O,?,14.1µM*,-12.8%,nt
CCOc1cccc(C(=O)c2ccc(O)c(O)c2O)c1,10µM*,nt,nt,-23.6%
O=C(O)c1ccc(C=C(c2nc3ccccc3s2)c2nc3ccccc3s2)cc1,3.7%,11.2%[9.22 µM],-22.3%,-14.1%
CCOC(=O)N/N=C/c1ccc(N(CC)CC)cc1O,28.2µM*,-31.0%,-11.7%,nt
O=C(Nc1cccc(F)c1)N1CCCC2(CCN(C(=O)c3cccc(F)c3)CC2)C1,nt,nt,nt,-15.2%
SMILES,KDM4E inh,HttQ103 aggreg,L3MBTL1 block,HTT ATP protect
COc1ccc(CCNC(=O)C2CC2)cc1OC,4.8%,-0.8%,-0.9%,-4.6%[10 µM]
CCOC(=O)C1=C(C)N2C(=C(C#N)[C@@H]1c1ccc(C(=O)OC)cc1)SC[C@@]2(O)C(C)(C)C,20µM*,1.4%,nt,-29.8%
COC(=O)[C@@]1(Cc2ccc(OC)cc2)[C@H]2c3cc(C(=O)N(C)C)n(CCN4CNCC4=O)c3C[C@H]2CN1C(=O)c1ccccc1,?,nt,nt,8.4%
COC(=O)NC(c1ccccc1)C(C(=O)OC)C(=O)OC (stereo not drawn),nt,nt,nt,25.8%[10 µM]
CCN(CC)c1ccc(/C=N/O)cc1,?,10.3%,-4.8%,-27.3%
CCS(=O)(=O)N1CCC(c2nc(-c3ccc(C(F)(F)F)cc3)no2)CC1,-1.5%,11.2µM*,-0.7%,-38.5%
O=C1C=CCC(/C=C/c2ccccc2)O1 (stereo not drawn),13.6%,10µM*,1.5%,nt

# Screening results (PubChem BioAssay)
